Reference: PubChem BioAssay (NCATS)
Records with an inconclusive call do not appear. Values without a mark were called inactive. Calls come from the whole dose curve; tested in HEK293 reporter line.

Assay: qHTS for Inhibitors of the Functional Ribonucleoprotein Complex (vRNP) of Lassa (LASV) Arenavirus: LASV Primary Screen - GLuc reporter signal (AID 1347082); note: nearly all actives have a fitted effect of over 60% in size
Conditions: LASV minigenome vRNP, Gaussia luciferase reporter; series mostly up to 57.5 µM; activity change, negative = inhibition: at the top concentration
% is set by controls: 0 for no effect and ±100 for the full control effect.

In order of falling “activity change, negative = inhibition” value:
1. CC(=O)N1CCN(c2ccc(OCc3nn(C)c(C)c3-c3cccc4c(CCCOc5cc(C)c(Cl)c(C)c5)c(C(=O)O)n(Cc5cccnc5)c34)cc2)CC1  30.7%
2. Cn1c(N2CCCCS2(=O)=O)nc(C(=O)NCc2ccc(F)cc2)c(O)c1=O  10.6%
3. OC[C@H]1O[C@@H](OC[C@H]2O[C@@H](O)[C@H](O)[C@@H](O)[C@@H]2O)[C@H](O)[C@@H](O)[C@@H]1O  9.04%
4. CC(O)[C@H]1CC[C@H]2[C@@H]3CC[C@H]4C[C@@H](O)CC[C@]4(C)[C@H]3C(=O)C[C@]12C (stereo not given in full)  8.61%
5. CC(=O)OCC1=C(C(=O)O)N2C(=O)[C@@H](NC(=O)Cc3ccccc3)[C@H]2SC1  7.75%
6. C=C1[C@@H](OC(C)=O)CC[C@]2(C)[C@@H]1C[C@@H]1C[C@H](OC(C)=O)C(C)=C([C@@H](OC(C)=O)[C@@H]2OC(C)=O)C1(C)C  7.64%
7. O=c1c(-c2ccc(O)cc2)coc2cc(OC3OC(CO)C(O)C(O)C3O)ccc12 (stereo not given)  6.46%
8. COc1cc(C(C)=O)cc(OC)c1O  4.15%
9. C[C@@H]1CCN(C(=O)CC#N)C[C@H]1N(C)c1ncnc2[nH]ccc12  3.67%
10. C/C=C(/CC[C@@H](C)[C@H]1CC[C@H]2C3=CC[C@H]4[C@H](C)[C@@H](O)CC[C@]4(C)[C@H]3CC[C@]12C)C(C)C  2.91%
11. COc1cc(O)c2c(=O)c3c(OC)c(O)ccc3oc2c1  2.83%
12. C=C(C)c1cc2c(ccc3ccc(=O)oc32)o1  1.56%
13. CC1=C[C@H](O)CC(C)(C)[C@H]1/C=C/C(C)=C/C=C/C(C)=C/C=C/C=C(C)/C=C/C=C(C)/C=C/C1=C(C)C[C@@H](O)CC1(C)C  1.3%
14. COc1cc2c(c(OC)c1OC)-c1c(cc3c(c1OC)OCO3)C1OC2[C@@H](C)[C@H]1C (stereo not given in full)  0.732%
15. CCCCN(CCCC)CC(O)c1cc(Cl)cc2c1-c1ccc(Cl)cc1C2=Cc1ccc(Cl)cc1 (stereo not given)  -0.382%
16. CC1=CC(=O)O[C@@H]1[C@@]1(C)C[C@H]2OC(=O)C[C@H]3[C@@H](C)C(=O)C(O)=C1[C@@]23CO  -0.601%
17. CCCCCc1ccco1  -1.08%
18. O=c1ccc2ccc(O[C@@H]3O[C@H](CO[C@@H]4OC[C@](O)(CO)[C@H]4O)[C@@H](O)[C@H](O)[C@H]3O)cc2o1  -1.34%
19. COc1cc2cc(Oc3ccc4ccc(=O)oc4c3)c(=O)oc2cc1OC(C)=O  -1.51%
20. NCCCCCN  -2.45%
21. C#C[C@]1(O)CC[C@H]2[C@@H]3CCC4=Cc5oncc5CC4(C)[C@H]3CCC21C (stereo not given in full)  -4.04%
22. COc1cc(C(=O)O)cc(OC)c1OC  -4.15%
23. CC[C@]1(O)C[C@@H]2CN(CCc3c([nH]c4ccccc34)[C@@](C(=O)OC)(c3cc4c(cc3OC)N(C=O)[C@@H]3C45CCN4CC=C[C@](CC)([C@H]45)[C@@H](OC(C)=O)[C@]3(O)C(=O)OC)C2)C1 (stereo not given in full)  -4.28%
24. O=c1c(O)c(-c2ccccc2O)oc2cc(O)cc(O)c12  -4.55%
25. COc1cc(-c2ccccc2)nc2ccccc12  -4.99%
26. CC/C=C\CCOC(=O)CC  -5.92%
27. C#CCCCCCCCCCCCc1ccco1  -7.9%
28. CC(=O)O[C@@H]1[C@H](OC(=O)CC(C)C)c2c(ccc3ccc(=O)oc23)OC1(C)C  -7.95%
29. C/C(=N/N=C(\C)c1ccccc1O)c1ccccc1O  -8.32%
30. CS(C)(=O)=O  -18.4%

In order of falling “activity change, negative = inhibition” value:
1. Cc1nc(C)c(C)nc1C  1.56% [at 115 µM]
2. CC(=O)CCC1=C(C)CCCC1(C)C  0.48% [at 115 µM]
3. CC(C)=CCCC(C)CC=O (stereo not given)  -0.725% [at 115 µM]
4. CC(=O)c1ccccc1O  -0.893% [at 115 µM]
5. CCCCCC(=O)OCC  -2.3% [at 115 µM]
6. Cc1ccc(C(C)C)cc1O  -2.69% [at 115 µM]
7. CCCCCCOC(=O)CCCCC  -4.64% [at 115 µM]
8. C=CC(O)CCCCC (stereo not given)  -5.28% [at 115 µM]
9. CCCCOC(=O)C(C)OC(=O)CCC (stereo not given)  -19.9% [at 115 µM]

For O=C(O)CCC[C@H](O)\C=C/C=C/C=C/[C@H](O)C/C=C\CCCCCO, the activity change, negative = inhibition was 12% [at 0.757 µM].

Assay: qHTS for Inhibitors of the Functional Ribonucleoprotein Complex (vRNP) of Lassa (LASV) Arenavirus: Viability assay - alamar blue signal for LASV Primary Screen (AID 1347083); note: nearly all actives have a fitted effect of over 80% in size
Conditions: cell viability, alamar blue fluorescence (LASV minigenome counter-screen); series mostly up to 57.5 µM; activity change, negative = reduced viability: at the top concentration

In order of falling “activity change, negative = reduced viability” value:
1. COc1cc(-c2ccccc2)nc2ccccc12  20.1%
2. CC(=O)OCC1=C(C(=O)O)N2C(=O)[C@@H](NC(=O)Cc3ccccc3)[C@H]2SC1  18%
3. C=C1[C@@H](OC(C)=O)CC[C@]2(C)[C@@H]1C[C@@H]1C[C@H](OC(C)=O)C(C)=C([C@@H](OC(C)=O)[C@@H]2OC(C)=O)C1(C)C  15%
4. C/C=C(/CC[C@@H](C)[C@H]1CC[C@H]2C3=CC[C@H]4[C@H](C)[C@@H](O)CC[C@]4(C)[C@H]3CC[C@]12C)C(C)C  14.1%
5. COc1cc(C(C)=O)cc(OC)c1O  14%
6. C/C(=N/N=C(\C)c1ccccc1O)c1ccccc1O  13.4%
7. O=c1ccc2ccc(O[C@@H]3O[C@H](CO[C@@H]4OC[C@](O)(CO)[C@H]4O)[C@@H](O)[C@H](O)[C@H]3O)cc2o1  10.3%
8. COc1cc2cc(Oc3ccc4ccc(=O)oc4c3)c(=O)oc2cc1OC(C)=O  9.43%
9. O=c1c(-c2ccc(O)cc2)coc2cc(OC3OC(CO)C(O)C(O)C3O)ccc12 (stereo not given)  8.99%
10. C=C(C)c1cc2c(ccc3ccc(=O)oc32)o1  6.86%
11. C#CCCCCCCCCCCCc1ccco1  6.37%
12. CCCCCc1ccco1  6.07%
13. NCCCCCN  5.82%
14. OC[C@H]1O[C@@H](OC[C@H]2O[C@@H](O)[C@H](O)[C@@H](O)[C@@H]2O)[C@H](O)[C@@H](O)[C@@H]1O  5.34%
15. CC1=C[C@H](O)CC(C)(C)[C@H]1/C=C/C(C)=C/C=C/C(C)=C/C=C/C=C(C)/C=C/C=C(C)/C=C/C1=C(C)C[C@@H](O)CC1(C)C  4.69%
16. CC[C@]1(O)C[C@@H]2CN(CCc3c([nH]c4ccccc34)[C@@](C(=O)OC)(c3cc4c(cc3OC)N(C=O)[C@@H]3C45CCN4CC=C[C@](CC)([C@H]45)[C@@H](OC(C)=O)[C@]3(O)C(=O)OC)C2)C1 (stereo not given in full)  3.9%
17. COc1cc(C(=O)O)cc(OC)c1OC  2.41%
18. COc1cc(O)c2c(=O)c3c(OC)c(O)ccc3oc2c1  1.61%
19. CC(=O)N1CCN(c2ccc(OCc3nn(C)c(C)c3-c3cccc4c(CCCOc5cc(C)c(Cl)c(C)c5)c(C(=O)O)n(Cc5cccnc5)c34)cc2)CC1  0.617%
20. C[C@@H]1CCN(C(=O)CC#N)C[C@H]1N(C)c1ncnc2[nH]ccc12  0.555%
21. CS(C)(=O)=O  0.007%
22. CC(O)[C@H]1CC[C@H]2[C@@H]3CC[C@H]4C[C@@H](O)CC[C@]4(C)[C@H]3C(=O)C[C@]12C (stereo not given in full)  -0.211%
23. O=c1c(O)c(-c2ccccc2O)oc2cc(O)cc(O)c12  -0.709%
24. CCCCN(CCCC)CC(O)c1cc(Cl)cc2c1-c1ccc(Cl)cc1C2=Cc1ccc(Cl)cc1 (stereo not given)  -1.17%
25. CC/C=C\CCOC(=O)CC  -1.42%
26. Cn1c(N2CCCCS2(=O)=O)nc(C(=O)NCc2ccc(F)cc2)c(O)c1=O  -3.11%
27. CC(=O)O[C@@H]1[C@H](OC(=O)CC(C)C)c2c(ccc3ccc(=O)oc23)OC1(C)C  -8.85%
28. CC1=CC(=O)O[C@@H]1[C@@]1(C)C[C@H]2OC(=O)C[C@H]3[C@@H](C)C(=O)C(O)=C1[C@@]23CO  -9.07%
29. C#C[C@]1(O)CC[C@H]2[C@@H]3CCC4=Cc5oncc5CC4(C)[C@H]3CCC21C (stereo not given in full)  -18.2%
30. COc1cc2c(c(OC)c1OC)-c1c(cc3c(c1OC)OCO3)C1OC2[C@@H](C)[C@H]1C (stereo not given in full)  -31.1%

In order of falling “activity change, negative = reduced viability” value:
1. CCCCCC(=O)OCC  15.9% [at 115 µM]
2. Cc1ccc(C(C)C)cc1O  14.8% [at 115 µM]
3. CCCCOC(=O)C(C)OC(=O)CCC (stereo not given)  11.5% [at 115 µM]
4. CC(=O)CCC1=C(C)CCCC1(C)C  10.9% [at 115 µM]
5. C=CC(O)CCCCC (stereo not given)  7.59% [at 115 µM]
6. Cc1nc(C)c(C)nc1C  7.56% [at 115 µM]
7. CC(C)=CCCC(C)CC=O (stereo not given)  4.89% [at 115 µM]
8. CC(=O)c1ccccc1O  0.954% [at 115 µM]
9. CCCCCCOC(=O)CCCCC  -15.7% [at 115 µM]

O=C(O)CCC[C@H](O)\C=C/C=C/C=C/[C@H](O)C/C=C\CCCCCO gave an activity change, negative = reduced viability of 2.93% [at 0.757 µM].
